# Measurements: PubChem BioAssay (NCI)
# Compounds without any hit were thinned out: in the full panel of roughly 79,000, 15% have a hit. Unmarked numbers belong to inactive results. Calls of active or inactive are those of the source. Rule as the data show it: active = growth inhibition above about 70%; inactive = the rest.
# Key:
# [1] = NCI Yeast Anticancer Drug Screen. Data for the rad50 strain (AID 155);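 also: 0% = growth of vehicle-only cultures of the same strain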; details: S. cerevisiae rad50 strain growth inhibition, hits give high values
# Outline: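 Vehicle-treated cultures provide the reference for the growth inhibition reported for compound-exposed, repair-deficient yeast.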
# [2] = NCI Yeast Anticancer Drug Screen. Data for the mec2-1 strain (AID 157); details: S. cerevisiae mec2-1 strain, hits give high values
# Outline: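 Compounds were applied to mec2-1 yeast cells. Their growth was then compared with that of vehicle-treated cultures to give growth inhibition.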
# [3] = NCI Yeast Anticancer Drug Screen. Data for the sgs1 mgt1 strain (AID 161);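 also: 0% = growth of cultures given vehicle only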; details: S. cerevisiae sgs1 mgt1 strain, hits give high values
# Outline: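 This yeast growth screen uses a strain with defined DNA-repair lesions; compound-treated growth is compared with vehicle-treated growth.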
# [4] = NCI Yeast Anticancer Drug Screen. Data for the cln2 rad14 strain (AID 165);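 also: 0% = growth equal to vehicle treated cultures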; details: S. cerevisiae cln2 rad14 strain, hits give high values
# Outline: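 Strain: cln2 rad14 yeast, altered in cell cycle control and DNA damage repair. Read-out: growth inhibition vs vehicle.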
# [5] = NCI Yeast Anticancer Drug Screen. Data for the bub3 strain (AID 167); details: S. cerevisiae bub3 mutant strain, hits give high values
# Outline: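 Mutant yeast screening strain plus compound; vehicle-treated cultures serve as the 0% inhibition reference.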
# [6] = NCI Yeast Anticancer Drug Screen. Data for the mlh1 rad18 strain (AID 175); details: S. cerevisiae mlh1 rad18 strain growth inhibition, hits give high values
# Outline: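 A repair-deficient yeast strain is exposed to test compound, and growth is scored relative to vehicle-treated controls.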
# [7] = at 5.0 µM (retest, dose inferred, filed as 0.5)
# [8] = at 50.0 µM (retest, dose inferred, filed as 5.0)
SMILES,"growth inhibition [1, 7]","growth inhibition [1, 8]",growth inhibition ([1]; at 50.0 µM),"growth inhibition [2, 7]","growth inhibition [2, 8]",growth inhibition ([2]; at 50.0 µM),"growth inhibition [3, 7]","growth inhibition [3, 8]",growth inhibition ([3]; at 50.0 µM),"growth inhibition [4, 7]","growth inhibition [4, 8]",growth inhibition ([4]; at 50.0 µM),"growth inhibition [5, 7]","growth inhibition [5, 8]",growth inhibition ([5]; at 50.0 µM),"growth inhibition [6, 7]","growth inhibition [6, 8]",growth inhibition ([6]; at 50.0 µM)
COc1cccc2c1C(=O)c1c(O)c3c(c(O)c1C2=O)CC(O)(C(C)=O)CC3OC1OC(COC(C)=O)C(OC(C)=O)C(OC(C)=O)C1OC(C)=O (configuration not stated),5%,58%,95.5% (active),49%,30%,97.5% (active),3%,33%,97.8% (active),5%,8%,97.2% (active),2%,83% (active),98.9% (active),3%,59%,98% (active)
CC(=NCC(=O)O)c1ccccc1,-12%,-6%,48.5%,-6%,-3%,-20.2%,-8%,-4%,-52.9%,2%,-6%,-4.8%,10%,13%,-22.1%,-4%,1%,-5.7%
COC(=O)C(Sc1ccc(Cl)cc1)C1SC(=S)N(C)C1=O (configuration not stated),34%,99% (active),62%,19%,99% (active),41.5%,21%,99% (active),65.9%,27%,99% (active),37.2%,15%,99% (active),84.8% (active),38%,98% (active),58%
c1ccc([P+](Cc2ccc(C[P+](c3ccccc3)(c3ccccc3)c3ccccc3)s2)(c2ccccc2)c2ccccc2)cc1,35%,90% (active),80% (active),33%,96% (active),80.3% (active),37%,98% (active),80.7% (active),17%,77% (active),67.4%,47%,96% (active),81% (active),43%,96% (active),75.8% (active)
COc1ccccc1NC(=O)C1=CNC(C)=C(C(=O)Nc2ccccc2OC)C1/C=C/c1ccccc1 (configuration not stated),1%,18%,43.5%,-4%,1%,-0.75%,1%,17%,-1.95%,-1%,-8%,-6.3%,-2%,-8%,-1.9%,-1%,7%,15.3%
CCCCCCC(O)CCOC(C)=O (configuration not stated),-3%,-3%,-19.4%,4%,0%,-13.2%,1%,-3%,-2.15%,2%,-11%,-14.8%,4%,1%,33.1%,-3%,4%,-1.6%
COc1cc(C=O)c(C=O)cc1OC,8%,74% (active),69.9%,6%,40%,50.2%,3%,79% (active),52.5%,9%,84% (active),89.2% (active),5%,87% (active),73.5% (active),16%,87% (active),74.5% (active)
COc1ccc(/C=C2/C(=O)NC3SC=C(c4cccc([N+](=O)[O-])c4)N23)cc1 (configuration not stated),8%,6%,33%,0%,2%,10.9%,-4%,-1%,32.6%,34%,-23%,11.4%,21%,13%,62.9%,5%,23%,29.7%
Nc1nc(Cl)cc(Nc2ccc(Cl)c(Cl)c2)n1,-1%,91% (active),72.8% (active),-2%,73% (active),70.3% (active),-4%,77% (active),95.8% (active),16%,58%,51.7%,3%,92% (active),93.2% (active),-3%,79% (active),89.8% (active)
CN(C)[C@@H]1C(=O)C(C(=O)NCNc2nc3n[nH]nc3c(=O)[nH]2)=C(O)[C@@]2(O)C(=O)C3=C(O)c4c(O)cccc4[C@@](C)(O)[C@H]3C[C@@H]12,-1%,9%,-5.65%,-4%,6%,11.2%,-7%,3%,-7%,1%,-8%,11.6%,7%,14%,-10.6%,1%,4%,-4.9%
O=S(=O)(c1cc(Br)ccc1O)c1cc(Br)ccc1O,94% (active),99% (active),99.8% (active),99% (active),100% (active),99.8% (active),89% (active),99% (active),99.8% (active),99% (active),100% (active),99.5% (active),99% (active),100% (active),99.7% (active),98% (active),99% (active),99.5% (active)
CCOC(=O)C1CC2(CCC1N)c1ccccc1-c1ccccc12 (configuration not stated),3%,28%,28.6%,-5%,8%,47.5%,-2%,27%,44.5%,-5%,34%,22.9%,-5%,23%,90.7% (active),1%,81% (active),37.5%
O=C1Nc2c(ccc(Cl)c2I)C1=O,-28%,97% (active),92.2% (active),-3%,99% (active),94.3% (active),-13%,70% (active),92.3% (active),9%,98% (active),91.2% (active),-5%,98% (active),91.6% (active),-27%,99% (active),91.7% (active)
Cc1ccc([S@](=O)c2occc2C=O)cc1,37%,88% (active),74.5% (active),29%,98% (active),88.5% (active),38%,98% (active),84.5% (active),23%,43%,13.4%,43%,98% (active),62.6%,41%,96% (active),88.2% (active)
c1ccc(N=C2SC3=NCCN3C2=Nc2ccccc2)cc1,43%,87% (active),50%,7%,86% (active),74.5% (active),17%,86% (active),72% (active),31%,66%,46.6%,-11%,97% (active),70.2% (active),13%,78% (active),61.9%
Cc1ccc(NCCN(C)C)c2c(=O)c3ccc(O)cc3sc12,56%,96% (active),98.5% (active),-3%,82% (active),98.9% (active),-1%,88% (active),93% (active),-3%,85% (active),63.5%,-1%,84% (active),98.2% (active),5%,94% (active),99.2% (active)
COc1ccc(C2COc3c(ccc(O)c3O)C2)cc1 (configuration not stated),1%,99% (active),93.3% (active),9%,99% (active),97.3% (active),-2%,97% (active),94.7% (active),11%,98% (active),89.2% (active),11%,98% (active),81.4% (active),1%,98% (active),96.8% (active)
Cc1cc(OC(=O)CCl)ccc1C(C)(C)C,1%,12%,56.4%,2%,13%,40.5%,0%,1%,56.4%,5%,5%,5.5%,0%,5%,30.5%,2%,18%,84.6% (active)
c1ccc(N/N=C2/CCCC3/C(=N\Nc4ccccc4)CCCC23)cc1 (configuration not stated),3%,99% (active),98.2% (active),-5%,99% (active),65.5%,13%,99% (active),63.2%,-11%,99% (active),73.8% (active),-8%,98% (active),9.85%,15%,99% (active),96.1% (active)
